Our source for the Potency values is PubChem BioAssay (Tox21).

Results filed as inconclusive are left out. A call without a number means that no potency is given here. Active and inactive are the calls of the source. The call rests on the fitted dose curve; in most records, active means well fitted activation curve with a large enough effect in the signal ratio in the repeat runs (not every such curve was filed as active); inconclusive means weak or mixed curves, or effect the other way; inactive means no such curve, though single readings can be large or run the other way; the % refers to the signal ratio.
Potency means the concentration at half of the fitted maximal effect.

The target of this experiment is Peroxisome proliferator-activated receptor gamma (Homo sapiens) (UniProt P37231). Put plainly: qHTS assay to identify small molecule agonists of the peroxisome proliferator-activated receptor gamma (PPARg) signaling pathway (AID 743094). The following applies: HEK293H PPARg-UAS-bla, beta-lactamase FRET ratio, 17 h; series mostly up to 57 µM. From the text: U.S. Tox21 Program National Center for Advancing Translational Sciences [NCATS] NIH Chemical Genomics Center [NCGC] U.S. Environmental Protection Agency [EPA] National Institutes of Environmental Health Sciences [NIEHS] National Toxicology Program [NTP] U.S. Food and Drug Administration [FDA] Tox21 Assay Overview: The peroxisome proliferator-activated receptors (PPARs) are lipid-activated transcription factors of the nuclear receptor superfamily with three distinct subtypes namely PPAR alpha, PPAR delta (also called PPAR beta) and PPAR gamma (PPARg). All these subtypes heterodimerize with Retinoid X receptor (RXR) and these heterodimers regulate transcription of various genes. PPAR-gamma receptor (glitazone receptor) is involved in the regulation of glucose and lipid metabolism. To identify the compounds that activate PPAR-gamma signaling, GeneBLAzer PPAR gamma UAS-bla HEK293H cell line (Invitrogen, Carlsbad, CA, USA) containing a beta-lactamase reporter gene under control of the control of an upstream activator sequence (UAS) stably integrated into HEK293H cells was used to screen Tox21 compound library.
Sequence of Peroxisome proliferator-activated receptor gamma (Homo sapiens) (P37231 whole entry, looked up): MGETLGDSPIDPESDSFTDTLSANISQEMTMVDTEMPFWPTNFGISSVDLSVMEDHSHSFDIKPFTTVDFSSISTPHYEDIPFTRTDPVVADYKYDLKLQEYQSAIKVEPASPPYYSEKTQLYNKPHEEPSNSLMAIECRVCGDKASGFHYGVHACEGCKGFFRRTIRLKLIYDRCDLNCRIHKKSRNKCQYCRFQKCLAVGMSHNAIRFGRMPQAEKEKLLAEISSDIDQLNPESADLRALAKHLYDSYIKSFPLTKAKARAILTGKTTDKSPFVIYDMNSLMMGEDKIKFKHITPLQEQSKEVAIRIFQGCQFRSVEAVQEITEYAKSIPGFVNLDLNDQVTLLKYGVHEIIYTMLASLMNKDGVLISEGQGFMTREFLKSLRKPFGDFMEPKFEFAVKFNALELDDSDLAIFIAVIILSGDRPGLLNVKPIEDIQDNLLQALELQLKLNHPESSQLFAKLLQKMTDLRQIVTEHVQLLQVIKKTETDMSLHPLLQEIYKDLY
Tox21 Assay Protocol Summary: PPARg-bla cells were dispensed at 3000 cells/6uL/well in 1536-well black wall/clear bottom plates using a Multidrop Combi (Thermo Fisher Scientific, Waltham, MA) dispenser. After the assay plates were incubated at 37C and 5% CO2 for 5 h, 23 nL of compounds dissolved in DMSO, positive controls or DMSO only was transferred to the assay plate by a Pintool station (Kalypsys, San Diego, CA). The assay plates were incubated at 37C for 17 h. After 1 uL of LiveBLAzerTM B/G FRET substrate was added using a Bioraptr Flying Reagent Dispenser (FRD) workstation (Beckman Coulter, Indianapolis, IN, USA), the plates were incubated at room temperature for 1 h, and fluorescence intensity was measured by an Envision plate reader (PerkinElmer, Shelton, CT).
(In general: qHTS replaces the single test concentration by a dilution series.)
Turning to `CC(=O)[C@H]1[C@H](C#N)C[C@H]2[C@@H]3CC=C4C[C@@H](O)CC[C@]4(C)[C@H]3CC[C@@]21C`, the Potency result was “inactive”.
As for `C=C(C)[C@@H]1CCC2=CCC[C@@H](C)[C@]2(C)C1`, the Potency result is “inactive”.
Next, `NC1[C@H]2CN(c3nc4c(cc3F)c(=O)c(C(=O)O)cn4-c3ccc(F)cc3F)C[C@@H]12` (stereo not given in full): 23.9 µM (active).
Next, `C[C@@H](O[C@H]1OCCN(Cc2n[nH]c(=O)[nH]2)[C@H]1c1ccc(F)cc1)c1cc(C(F)(F)F)cc(C(F)(F)F)c1`: “inactive”; `CCC1CO1` (stereo not given): “inactive”; `CCCCOc1ccc(OCCCN2CCOCC2)cc1`: “inactive”.
Under `O=C(OC(=O)c1ccccc1)c1ccccc1` stands “inactive”.
For `C[C@@H](O)[C@H]1C(=O)N2C(C(=O)O)=C([C@H]3CCCO3)S[C@H]12`, the Potency entry is “inactive”.
Under `CCCCCCCCN` stands “inactive”; under `CN(C)CCN1C(=O)c2ccccc2N(C)c2ccccc21`, “inactive”.
For the compound `CCCCCCCC/C=C\CCCCCCCCO`, the Potency result is “inactive”.
Next, `O=C(O)CCc1nc(-c2ccccc2)c(-c2ccccc2)o1`: 15.1 µM (active).
As for `C=Cc1ccc(S(=O)(=O)O)cc1`, the Potency result is “inactive”.
Consider `Cc1ccccc1S`, for which the Potency entry was “inactive”.
Regarding `CC(C)(C)C(=O)C(=O)O`, the Potency result is “inactive”.
Under `CCOC(=O)/C=C/C(=O)OCC` stands “inactive”; under `CC(CN(C)C)C(C)(O)Cc1ccc(Cl)cc1` (stereo not given), “inactive”.
Next, `Nc1cccc2c1CN(C1CCC(=O)NC1=O)C2=O` (stereo not given): “inactive”.
Next, `CCOC(=O)c1ccc(OCCN2C[C@H](O)[C@@H](O)[C@H](O)[C@H]2CO)cc1`: “inactive”.
For `CC=C(Cl)Cl`, the Potency result is “inactive”.
With `O=C(/C=C/c1ccc(O)c(O)c1)O[C@@H]1C[C@@](OC(=O)/C=C/c2ccc(O)c(O)c2)(C(=O)O)C[C@@H](O)[C@@H]1O`, the Potency entry is “inactive”.
For the compound `COc1cc(C(=O)NCCCCCC(=O)O)cc(OC)c1OC`, the Potency entry is “inactive”.
Under `O=C=Nc1ccc(Cl)c(Cl)c1` stands “inactive”; under `CN1CCCN=C1COC(=O)C(O)(c1ccccc1)C1CCCCC1` (stereo not given), “inactive”; under `C=C1c2cccc(O)c2C(O)=C2C(=O)[C@]3(O)C(O)=C(C(N)=O)C(=O)[C@@H](N(C)C)[C@@H]3[C@@H](O)[C@H]12`, “inactive”.
Next, `C=COCC(C)C`: “inactive”.
Under `Nc1nc2ccc([N+](=O)[O-])cc2s1` stands “inactive”; under `Oc1cccc(O)c1O`, “inactive”; under `N#CCc1ccc(Cl)cc1Cl`, “inactive”.
For `COc1ncnc(NS(=O)(=O)c2ccc(N)cc2)c1OC`, the Potency result was “inactive”.
Next, `O=C(CCc1ccc(O)cc1)c1c(O)cc(O)cc1O`: “inactive”; `CC(C)COCC(CN(Cc1ccccc1)c1ccccc1)N1CCCC1` (stereo not given): “inactive”; `O=C1c2ccccc2C(=O)C1(O)O`: “inactive”.
Under `CC(=O)OCC[N+](C)(C)C` stands “inactive”.
Turning to `O=C(Cn1ccnc1[N+](=O)[O-])NCCO`, the Potency result is “inactive”.
Next, `CC(=O)N/N=C/c1ccc([N+](=O)[O-])o1`: “inactive”; `O=[N+]([O-])c1ccc(O/N=C/c2cc(Br)c(O)c(Br)c2)c([N+](=O)[O-])c1`: “inactive”.
Next, `Oc1cc2c(cc1O)[C@H]1c3ccc(O)c(O)c3OC[C@@]1(O)C2`: “inactive”.
Next, `Cc1cccc(N(C)C(=S)Oc2ccc3c(c2)CCC3)c1`: “inactive”.
In the case of `Oc1c(I)cc(I)c2cccnc12`, the Potency result is “inactive”.
